Measurements as given in PubChem BioAssay (EPA / NIEHS).
Inconclusive results are not listed. Activity calls are given as the source filed them. Rule for the calls, unless noted: active = hit-call score of the fitted dose curve at least 0.9, where 1 is the maximum; inactive = score below 0.9.

Tests used:
[1] = ACEA_ER_80hr: ACEA Biosciences xCELLigence Real-Time Cell Analysis on Estrogen Receptor Agonism for Proliferation (AID 2282667; active = hit-call score of the fitted dose curve at least 0.9, where 1 is the maximum); details: T47D proliferation, impedance (xCELLigence), 80 h
Outline: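 T-47D cells monitored by electrical impedance (xCELLigence) with compound present throughout; 80 h timepoint, positive-direction fitting versus DMSO. Eight-point 1:4 dilutions from 100 uM final, duplicate plates.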

[2] = ATG_CRE_CIS: Attagene CIS-FACTORIAL HepG2 Assay for human cAMP Responsive Element (CRE) binding protein 3 (AID 2282926); details: HepG2 CRE cis-reporter, Attagene multiplexed mRNA; actives raise or lower the signal
Outline: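 Induced reporter mRNA from a CRE cis element, measured in HepG2 among many multiplexed units at 24 h. Detection used RT-PCR plus capillary electrophoresis of fluorescent fragments; DMSO served as negative control.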

[3] = target: CCAAT/enhancer-binding protein beta (Homo sapiens) (UniProt P17676); assay: ATG_C_EBP_CIS: Attagene CIS-FACTORIAL HepG2 Assay for human CCAAT/Enhancer Binding Protein (C/EBP) beta (AID 2282927); details: HepG2 Attagene cis-factorial transcription factor reporter; actives raise or lower the signal
CCAAT/enhancer-binding protein beta (Homo sapiens), sequence (P17676 whole entry, looked up): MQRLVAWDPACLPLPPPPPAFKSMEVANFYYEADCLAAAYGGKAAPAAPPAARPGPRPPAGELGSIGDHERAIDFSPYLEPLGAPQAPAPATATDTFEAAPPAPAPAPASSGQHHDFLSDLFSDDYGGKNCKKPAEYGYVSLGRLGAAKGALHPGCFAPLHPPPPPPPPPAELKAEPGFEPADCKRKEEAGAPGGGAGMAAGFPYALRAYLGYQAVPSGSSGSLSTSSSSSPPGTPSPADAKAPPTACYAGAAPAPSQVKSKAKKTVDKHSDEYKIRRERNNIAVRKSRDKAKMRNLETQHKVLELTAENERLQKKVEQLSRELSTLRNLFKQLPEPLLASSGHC
Outline: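 Changes in reporter mRNA, rather than exogenous chimeric receptor activity, reflect native C/EBP signalling in transfected HepG2 cells dosed for 24 h; transcripts are detected by RT-PCR and capillary electrophoresis.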

[4] = ATG_CMV_CIS: Attagene CIS-FACTORIAL HepG2 Assay for human CMV (Internal Marker) (AID 2282928); details: HepG2 CMV promoter reporter, transcription factor profiling; actives raise or lower the signal;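 note: endpoint acts as a background internal control marker rather than a target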
Outline: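 Reporter transcripts from transfected HepG2 cells are isolated after 24 h of chemical dosing, reverse-transcribed and amplified. Fragments labeled with 6-FAM are cut with HpaI and quantified by capillary electrophoresis; DMSO defines baseline.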

[5] = ATG_DR4_LXR_CIS: Attagene CIS-FACTORIAL HepG2 Assay for human Liver X Receptor (LXR), DR4 submotif (AID 2282929); details: HepG2 Attagene DR4 cis-reporter, mRNA transcription; actives raise or lower the signal
Outline: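 Total RNA from 24 h-treated, MRTU-transfected HepG2 cells underwent reverse transcription, PCR, fluorescent primer extension and restriction digestion before capillary electrophoresis. Both increases and decreases in reporter signal were fitted against DMSO.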

[6] = ATG_AP_1_CIS: Attagene CIS-FACTORIAL HepG2 Assay for human Activator Protein 1 (AP-1) (AID 2282931); details: HepG2 Attagene cis-factorial AP-1 reporter mRNA; actives raise or lower the signal
Outline: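 HepG2, transient cis-reporter transfection; 24 h; readout RT-PCR/CE fluorescence; DMSO baseline, gain and loss fitted.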

[7] = ATG_AP_2_CIS: Attagene CIS-FACTORIAL HepG2 Assay for human Activator Protein 2 (AP-2) (AID 2282932); details: HepG2 AP-2 cis-reporter, Attagene transcription factor profiling; actives raise or lower the signal
Outline: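 Endogenous transcription factor activity is reported through transfected multiplex reporter constructs in HepG2, after 24 h of compound exposure. Transcripts were quantified by RT-PCR and capillary electrophoresis of fluorescent fragments. Bidirectional fit against DMSO.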

[8] = ATG_BRE_CIS: Attagene CIS-FACTORIAL HepG2 Assay for human Bone Morphogenetic Protein (BMP) Response Element (BRE) (AID 2282933); details: HepG2 BMP response element reporter, Attagene transcription factor profiling; actives raise or lower the signal
Outline: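 Fluorescence-labelled reporter cDNA fragments, separated by capillary electrophoresis, gave the signal for this component of a 52-readout multiplex. HepG2 cells were transfected, exposed to chemicals for 24 h, and compared with DMSO using bidirectional fitting.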

[9] = target: Retinoic acid receptor alpha (Homo sapiens) (UniProt P10276); assay: ATG_DR5_RAR_CIS: Attagene CIS-FACTORIAL HepG2 Assay for human Retinoic Acid Receptor Alpha (RARE), DR5 submotif (AID 2282934); details: HepG2 Attagene cis-factorial RARE DR5 reporter, mRNA; actives raise or lower the signal
Retinoic acid receptor alpha (Homo sapiens), sequence (P10276 whole entry, looked up): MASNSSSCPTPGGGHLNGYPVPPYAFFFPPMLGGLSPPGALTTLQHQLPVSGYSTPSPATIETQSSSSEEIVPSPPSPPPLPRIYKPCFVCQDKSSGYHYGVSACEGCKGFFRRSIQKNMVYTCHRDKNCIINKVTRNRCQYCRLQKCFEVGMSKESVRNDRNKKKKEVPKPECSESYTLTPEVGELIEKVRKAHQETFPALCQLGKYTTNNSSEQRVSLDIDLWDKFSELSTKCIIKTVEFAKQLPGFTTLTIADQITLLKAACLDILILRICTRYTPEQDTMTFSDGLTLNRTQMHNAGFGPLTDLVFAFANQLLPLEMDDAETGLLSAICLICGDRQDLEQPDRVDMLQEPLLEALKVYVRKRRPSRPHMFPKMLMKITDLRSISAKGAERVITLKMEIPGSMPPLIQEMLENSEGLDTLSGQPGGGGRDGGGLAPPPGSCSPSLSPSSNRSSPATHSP
Outline: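 HepG2, transient cis-reporter transfection, 24 h exposure. mRNA readout: RT-PCR, FAM label, HpaI cut, capillary electrophoresis. DMSO baseline, gain/loss fitting.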

[10] = target: Transcription factor E2F1 (Homo sapiens) (UniProt Q01094); assay: ATG_E2F_CIS: Attagene CIS-FACTORIAL HepG2 Assay for human E2F Transcription Factor 1 (AID 2282935); details: HepG2 Attagene cis-reporter, E2F reporter RNA transcripts; actives raise or lower the signal
Transcription factor E2F1 (Homo sapiens), sequence (Q01094 whole entry, looked up): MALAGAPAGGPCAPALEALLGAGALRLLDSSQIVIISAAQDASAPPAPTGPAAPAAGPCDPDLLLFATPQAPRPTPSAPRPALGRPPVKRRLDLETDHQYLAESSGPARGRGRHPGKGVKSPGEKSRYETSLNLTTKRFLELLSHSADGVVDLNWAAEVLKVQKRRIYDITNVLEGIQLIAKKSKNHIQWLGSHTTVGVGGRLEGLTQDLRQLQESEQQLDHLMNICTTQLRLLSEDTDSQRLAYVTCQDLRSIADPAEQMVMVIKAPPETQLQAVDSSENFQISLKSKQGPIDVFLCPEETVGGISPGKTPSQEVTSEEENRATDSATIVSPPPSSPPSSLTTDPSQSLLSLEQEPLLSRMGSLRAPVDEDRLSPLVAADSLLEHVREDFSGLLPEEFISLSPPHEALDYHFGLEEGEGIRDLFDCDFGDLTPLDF
Outline: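 Gain or loss of reporter transcript, fitted against DMSO, reflects E2F1-driven transcription. Transiently transfected HepG2 dosed 24 h before RNA isolation. Quantified by fluorescent RT-PCR products separated by capillary electrophoresis.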

[11] = ATG_E_Box_CIS: Attagene CIS-FACTORIAL HepG2 Assay for human Enhancer Box (E-box) (AID 2282936); details: HepG2 E-box cis-reporter transcription, actives raise or lower the signal
Outline: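 E-box-driven reporter transcripts measured in transiently transfected HepG2 after 24 h exposure: RNA reverse-transcribed, PCR-amplified, fluorescently labelled, digested and resolved by capillary electrophoresis. Gain or loss relative to DMSO.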

[12] = ATG_M_61_CIS: Attagene CIS-FACTORIAL HepG2 Assay for M61 Transcription Factor (Internal Marker) (AID 2282937); details: HepG2 Attagene CIS-FACTORIAL M61 internal marker reporter; actives raise or lower the signal
Outline: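 Transfect HepG2 with MRTUs; dose 24 h; isolate RNA; reverse-transcribe with DNase I treatment; PCR-amplify, FAM-label and cut with HpaI for 2 h at 37 C; resolve by CE. Bidirectional fitting against DMSO.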

[13] = ATG_EGR_CIS: Attagene CIS-FACTORIAL HepG2 Assay for human Early Growth Response 1 (EGR1) (AID 2282938); details: HepG2 Attagene CIS-FACTORIAL EGR reporter mRNA; actives raise or lower the signal
Outline: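 After a 24 h treatment of transiently transfected HepG2 cells, total RNA was reverse-transcribed and reporter sequences PCR-amplified, labelled and run on capillary electrophoresis. Reporters sit under cis-regulatory promoters sensing endogenous factors.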

[14] = ATG_M_19_CIS: Attagene CIS-FACTORIAL HepG2 Assay for M19 Transcription Factor (Internal Marker) (AID 2282939); details: HepG2 Attagene CIS-FACTORIAL M19 internal marker reporter; actives raise or lower the signal
Outline: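 HepG2, MRTU transient transfection, 24 h dosing. Total RNA → RT-PCR → 6-FAM primer extension → HpaI digest → CE fluorescence. Bidirectional curve fit, DMSO negative control.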

[15] = ATG_ERE_CIS: Attagene CIS-FACTORIAL HepG2 Assay for Estrogen Response Element (ERE) (AID 2282940); details: HepG2 ERE cis-reporter, Attagene RNA transcript; actives raise or lower the signal
Outline: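 After a 24 h chemical treatment, RNA from reporter-transfected HepG2 cells is reverse-transcribed, PCR-amplified and fluorescently labelled. Fragments separated by capillary electrophoresis give reporter signal; DMSO serves as negative control.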

[16] = ATG_Ets_CIS: Attagene CIS-FACTORIAL HepG2 Assay for human Erythroblast Transformation Specific (ETS) (AID 2282941); details: HepG2 ETS cis-reporter transcription, actives raise or lower the signal
Outline: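 Bidirectional fit versus DMSO of reporter mRNA signal, detected by RT-PCR and capillary electrophoresis in HepG2 cells transiently transfected with cis-element reporters and dosed 24 h.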

[17] = target: Hepatocyte nuclear factor 3-beta (Homo sapiens) (UniProt Q9Y261); assay: ATG_FoxA2_CIS: Attagene CIS-FACTORIAL HepG2 Assay for human Forkhead box A2 (FOXA2) (AID 2282942); details: HepG2 cis-reporter transcription factor activity, 24 h; actives raise or lower the signal
Hepatocyte nuclear factor 3-beta (Homo sapiens), sequence (Q9Y261 whole entry, looked up): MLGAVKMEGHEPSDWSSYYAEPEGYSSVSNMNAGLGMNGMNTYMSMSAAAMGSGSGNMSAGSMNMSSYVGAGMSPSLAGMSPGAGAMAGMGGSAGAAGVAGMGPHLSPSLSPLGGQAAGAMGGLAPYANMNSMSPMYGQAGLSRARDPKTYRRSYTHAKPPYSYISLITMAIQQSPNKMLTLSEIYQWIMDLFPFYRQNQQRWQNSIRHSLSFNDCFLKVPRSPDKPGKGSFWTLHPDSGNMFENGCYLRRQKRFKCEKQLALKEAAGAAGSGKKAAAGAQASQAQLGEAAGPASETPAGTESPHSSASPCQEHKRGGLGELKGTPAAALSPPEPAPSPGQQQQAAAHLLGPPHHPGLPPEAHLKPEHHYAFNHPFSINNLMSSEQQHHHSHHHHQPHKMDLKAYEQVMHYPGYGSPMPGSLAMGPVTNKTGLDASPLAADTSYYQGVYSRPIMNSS
Outline: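 24 h dosing of HepG2 bearing cis-reporter constructs; mRNA readout by RT-PCR/CE fluorescence; bidirectional fit, DMSO baseline.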

[18] = ATG_FoxO_CIS: Attagene CIS-FACTORIAL HepG2 Assay for human Forkhead box O (FoxO) (AID 2282943); details: HepG2 Attagene cis-reporter, FoxO element, mRNA; actives raise or lower the signal
Outline: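 Human hepatoma HepG2 cells carry transiently introduced reporter transcription units controlled by cis promoter elements. Chemical treatment lasted 24 h, and mRNA signal was compared with DMSO.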

[19] = ATG_GATA_CIS: Attagene CIS-FACTORIAL HepG2 Assay for human GATA Binding Protein (AID 2282944); details: HepG2 GATA cis-element reporter, Attagene multiplex mRNA; actives raise or lower the signal
Outline: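 Cells: HepG2, transiently transfected with cis-regulated reporter transcription units. Exposure: 24 h. Detection: RT-PCR plus capillary electrophoresis of FAM-labeled fragments. Analysis: bidirectional, DMSO as baseline.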

[20] = target: Aryl hydrocarbon receptor (Homo sapiens) (UniProt P35869); assay: ATG_Ahr_CIS: Attagene CIS-FACTORIAL HepG2 Assay for human Aryl Hydrocarbon Receptor (Ahr) (AID 2282930); details: HepG2 AhR cis-factorial reporter transcription; actives raise or lower the signal
Aryl hydrocarbon receptor (Homo sapiens), sequence (P35869 whole entry, looked up): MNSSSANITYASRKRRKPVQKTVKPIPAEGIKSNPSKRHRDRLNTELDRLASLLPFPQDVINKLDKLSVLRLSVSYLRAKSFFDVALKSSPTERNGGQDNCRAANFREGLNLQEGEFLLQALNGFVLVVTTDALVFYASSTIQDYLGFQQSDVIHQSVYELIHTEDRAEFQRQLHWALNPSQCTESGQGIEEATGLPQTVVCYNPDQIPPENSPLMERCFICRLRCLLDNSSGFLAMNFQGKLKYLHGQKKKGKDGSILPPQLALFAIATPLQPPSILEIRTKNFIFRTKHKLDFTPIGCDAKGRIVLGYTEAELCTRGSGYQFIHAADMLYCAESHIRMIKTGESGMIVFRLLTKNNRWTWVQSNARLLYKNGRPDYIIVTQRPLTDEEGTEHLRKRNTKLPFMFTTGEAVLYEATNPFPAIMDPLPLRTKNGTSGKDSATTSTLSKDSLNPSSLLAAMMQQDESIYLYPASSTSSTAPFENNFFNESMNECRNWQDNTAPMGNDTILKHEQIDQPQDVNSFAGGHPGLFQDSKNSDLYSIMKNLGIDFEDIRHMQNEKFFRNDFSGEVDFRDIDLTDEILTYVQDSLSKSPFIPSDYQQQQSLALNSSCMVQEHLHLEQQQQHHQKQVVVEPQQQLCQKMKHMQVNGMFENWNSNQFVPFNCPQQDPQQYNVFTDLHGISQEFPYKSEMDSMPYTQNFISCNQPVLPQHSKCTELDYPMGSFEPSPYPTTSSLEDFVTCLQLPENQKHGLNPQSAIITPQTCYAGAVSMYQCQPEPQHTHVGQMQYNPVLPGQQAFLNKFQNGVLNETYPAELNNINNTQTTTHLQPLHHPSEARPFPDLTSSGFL
Outline: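 HepG2, transient MRTU (cis) transfection, 24 h exposure. RNA → cDNA → PCR → 6-FAM primer extension → HpaI 2 h 37 C → CE. Fit: bidirectional, DMSO baseline.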

Measured: AC50

CCCCCCCCCCCCCCCCC
inactive: [2] | [3] | [4] | [5] | [6] | [7] | [8] | [9] | [10] | [11] | [12] | [13] | [14] | [16] | [17] | [18] | [19]
active: [1] 10.5 µM | [15] 25.6 µM

CCCCCCCCCc1ccc(OCCO)cc1
active: [1] 0.278 µM | [2] 22.8 µM | [3] 4.25 µM | [4] 13.3 µM | [5] 19.3 µM | [6] 2.26 µM | [7] 23.2 µM | [8] 7.68 µM | [11] 23.1 µM | [14] 25.2 µM | [16] 22.9 µM | [18] 13.3 µM
inactive: [10] | [12] | [13] | [15] | [19]

CC(C)(C)c1cc(CCC(=O)OCC(COC(=O)CCc2cc(C(C)(C)C)c(O)c(C(C)(C)C)c2)(COC(=O)CCc2cc(C(C)(C)C)c(O)c(C(C)(C)C)c2)COC(=O)CCc2cc(C(C)(C)C)c(O)c(C(C)(C)C)c2)cc(C(C)(C)C)c1O
inactive: [2] | [3] | [4] | [5] | [20] | [6] | [7] | [8] | [10] | [11] | [12] | [13] | [14] | [16] | [18] | [19]
active: [1] 0.173 µM | [15] 7.29 µM

CCOC(=O)CC(=O)C(F)(F)C(F)(F)F
active: [1] 9.87 µM
inactive: [2] | [3] | [4] | [20] | [6] | [7] | [8] | [9] | [10] | [12] | [13] | [14] | [15] | [16] | [17] | [18] | [19]

O=C(Cl)c1ccc(Cl)cc1Cl
inactive: [1] | [2] | [3] | [4] | [5] | [6] | [7] | [8] | [9] | [10] | [12] | [13] | [14] | [15] | [16] | [17] | [18] | [19]

CC(=O)C=O
inactive: [1] | [2] | [3] | [4] | [20] | [6] | [7] | [8] | [9] | [10] | [11] | [12] | [13] | [14] | [15] | [16] | [17] | [18] | [19]

Oc1ccc2c(c1)CCC2
active: [15] 55.2 µM
inactive: [1] | [2] | [3] | [4] | [5] | [6] | [7] | [8] | [9] | [10] | [11] | [12] | [13] | [14] | [16] | [17] | [19]
